Data taken from the supplement of paper PMC10849652.
About 7,900 targets were measured; listed, in parts, are those with a hit and a random draw of the rest. About 0.6% of all pairs of compound and target were hits.

Assays:
Assay in all cases: log2 fold change, soluble protein after heating vs DMSO (PISA); higher = thermal stabilisation; K562 cells, 10 uM, 30 min; active = over 0.2 and 3.5 SD of the protein, either way, in both replicates (recomputed)
erlotinib = compound: C#Cc1cccc(Nc2ncnc3cc(OCCOC)c(OCCOC)cc23)c1 [erlotinib]
In short: (§1)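 K562 cells (2×10^6 cells/mL) were treated with 10 μM compound for 30 min, and aliquots were heated for 3 min over 48°C-58°C. Pooled aliquots were extracted in PBS with 0.5% NP-40 at 4°C, and the supernatant after 21,000xg for 90 min was measured by TMTpro 16plex LC-MS/MS with channel sums equalised. Reported thermal stability, relative to control samples and from duplicates, is a log2 fold change.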

[1] = compound: C/C(=N\NC(=O)C1=CC(=CC=C1)S(=O)(=O)N2CCOCC2)/C3=C(C=CC(=C3)Cl)O
In short: as §1

[2] = compound: C1=CC(=CC=C1C2=NC3=C(N2)C=C(C=C3)C(=O)N)OC4=CC=C(C=C4)Cl
In short: as §1

[3] = compound: C1=CC2=C(C=CC(=C2)/C=C\3/C(=O)NC(=NCC4=CC=CS4)S3)N=C1
In short: as §1

[4] = compound: C1=CC2=NC=CN=C2C=C1/C=C/3\C(=O)NC(=O)S3
In short: as §1

[5] = compound: C1=CC=C2C(=C1)C3=NNC4=CC=CC(=C43)C2=O
In short: as §1

ibrutinib = compound: C=CC(=O)N1CCC[C@@H](n2nc(-c3ccc(Oc4ccccc4)cc3)c3c(N)ncnc32)C1 [ibrutinib]
In short: as §1

[6] = compound: CC(=O)c1cnc2ccc(-c3cc(Cl)c(O)c(Cl)c3)nc2c1N[C@H]1CC[C@H](CN(C)C)CC1
In short: as §1

[7] = compound: CC(C)C1=C2N=C(C=C(N2N=C1)NCC3=CC=CC=C3)NCCCCCCN
In short: as §1

[8] = compound: CC1=C(C(CC(=O)N1)C2=CC=C(C=C2)C(F)(F)F)C(=O)NC3=C(C=C4C(=C3)C=NN4)F
In short: as §1

[9] = compound: C1=CC=C(C=C1)C2=NC(=C(N2)C3=CC=NC=C3)C4=CC(=C(C=C4)Cl)O
In short: as §1

[10] = compound: C1CCN(C1)C(=O)NC2=CC=CC(=C2)NC3=NC=C(C(=N3)NCCC4=CN=CN4)Br
In short: as §1

[11] = compound: C1CN(CCC1(CC2=CC=C(C=C2)Cl)N)C3=NC=NC4=C3C=CN4
In short: as §1

IRAK-1-4 Inhibitor I = compound: C1COCCN1CCN2C3=CC=CC=C3N=C2NC(=O)C4=CC(=CC=C4)[N+](=O)[O-] [IRAK-1-4 Inhibitor I]
In short: as §1

ralimetinib = compound: CC(C)(C)Cn1c(N)nc2ccc(-c3[nH]c(C(C)(C)C)nc3-c3ccc(F)cc3)nc21 [ralimetinib]
In short: as §1

[12] = compound: CC(C)C[C@@H](C=O)NC(=O)[C@H](CC(C)C)NC(=O)[C@H](CC(C)C)NC(=O)OCc1ccccc1
In short: as §1

pinometostat = compound: CC(C)N(C[C@H]1O[C@@H](n2cnc3c(N)ncnc32)[C@H](O)[C@@H]1O)[C@H]1C[C@@H](CCc2nc3cc(C(C)(C)C)ccc3[nH]2)C1 [pinometostat]
In short: as §1

[13] = compound: CC1=C(C2=C(C=C1)C(=O)C3=CC=CC=C3N2CCCN)C
In short: as §1

[14] = compound: C1=CC(=C(C=C1Cl)C2=NC3=NC=CN=C3C(=N2)NC4=CC=NC=C4)F
In short: as §1

[15] = compound: CC(C)(O)CC(=O)NCCn1ccc2ncnc(Nc3ccc(Oc4cccc(C(F)(F)F)c4)c(Cl)c3)c21
In short: as §1

Measured: log2 fold change

PPP2R5B (UniProt Q15173)
inactive: erlotinib -0.044 | [1] 0.039 | [2] -0.05 | [3] -0.003 | [4] 0.072 | [5] 0.124 | ibrutinib -0.083 | [6] 0.165 | [7] 0.092 | [8] 0.037

PI4K2B (UniProt Q8TCG2)
inactive: erlotinib -0.003 | [1] -0.008 | [2] 0.065 | [3] 0.004 | [4] 0.016 | [9] -0.019 | [5] -0.007 | [10] 0.048 | [11] -0.173 | IRAK-1-4 Inhibitor I 0.035 | ibrutinib -0.004 | [6] 0.042 | ralimetinib -0.04 | [7] -0.131 | [12] -0.017 | pinometostat 0.053 | [8] 0.135 | [13] 0.003

PPP1R12C (UniProt Q9BZL4)
inactive: erlotinib -0.13 | [14] -0.011 | [2] -0.059 | [4] 0.064 | [9] 0.037 | [10] -0.05 | [11] -0.238 | ibrutinib -0.024 | ralimetinib -0.028 | [15] 0.045 | [7] -0.126 | [12] -0.041 | [8] -0.291 | [13] -0.157

PSMA3 (UniProt G3V4X5)
inactive: [4] 0.051 | [9] 0.348 | IRAK-1-4 Inhibitor I -0.451 | ibrutinib -0.065 | ralimetinib -0.114 | pinometostat -0.001
active: [12] 0.733

PCF11 (UniProt O94913)
inactive: [1] 0.04 | [3] -0.082 | [4] 0.111 | [9] -0.191 | [5] 0.083 | IRAK-1-4 Inhibitor I 0.002 | ibrutinib -0.255 | [6] -0.093 | ralimetinib -0.104 | [12] -0.083 | pinometostat -0.058

PGK2 (UniProt P07205)
UniProt P07205, sequence (P07205 whole entry, looked up): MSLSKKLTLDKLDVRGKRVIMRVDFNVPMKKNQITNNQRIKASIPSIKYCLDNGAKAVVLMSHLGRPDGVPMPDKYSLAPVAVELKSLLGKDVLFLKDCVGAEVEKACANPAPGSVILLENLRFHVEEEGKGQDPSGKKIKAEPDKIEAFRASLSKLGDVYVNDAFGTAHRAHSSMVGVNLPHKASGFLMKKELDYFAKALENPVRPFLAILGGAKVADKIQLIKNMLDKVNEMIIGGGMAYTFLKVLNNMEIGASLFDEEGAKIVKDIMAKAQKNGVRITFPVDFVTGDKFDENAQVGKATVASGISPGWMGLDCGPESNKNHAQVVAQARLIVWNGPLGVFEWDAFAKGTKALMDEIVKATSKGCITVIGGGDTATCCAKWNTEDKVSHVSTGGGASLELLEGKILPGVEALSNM
inactive: [1] -0.055 | [14] -0.082 | [3] 0.152 | [4] -0.018 | [9] -0.057 | [5] -0.012 | [10] 0.034 | [11] 0.029 | IRAK-1-4 Inhibitor I 0.039 | ibrutinib -0.003 | [6] 0.004 | ralimetinib -0.07 | [15] 0.008 | [12] 0.063 | pinometostat -0.032 | [8] 0.096 | [13] -0.037

PNPLA4 (UniProt P41247)
inactive: erlotinib 0.426 | [1] 0.13 | [2] -0.176 | [3] -0.148 | [4] 0.133 | [9] -0.084 | [5] 0.059 | [10] 0.108 | [11] 0.029 | IRAK-1-4 Inhibitor I -0.094 | ibrutinib 0.012 | [6] 0.005 | ralimetinib -0.022 | [7] 0.115 | [12] 0.209 | pinometostat 0.049 | [8] 0.054 | [13] -0.025

PUM1 (UniProt Q14671)
UniProt Q14671, sequence (Q14671 whole entry, looked up): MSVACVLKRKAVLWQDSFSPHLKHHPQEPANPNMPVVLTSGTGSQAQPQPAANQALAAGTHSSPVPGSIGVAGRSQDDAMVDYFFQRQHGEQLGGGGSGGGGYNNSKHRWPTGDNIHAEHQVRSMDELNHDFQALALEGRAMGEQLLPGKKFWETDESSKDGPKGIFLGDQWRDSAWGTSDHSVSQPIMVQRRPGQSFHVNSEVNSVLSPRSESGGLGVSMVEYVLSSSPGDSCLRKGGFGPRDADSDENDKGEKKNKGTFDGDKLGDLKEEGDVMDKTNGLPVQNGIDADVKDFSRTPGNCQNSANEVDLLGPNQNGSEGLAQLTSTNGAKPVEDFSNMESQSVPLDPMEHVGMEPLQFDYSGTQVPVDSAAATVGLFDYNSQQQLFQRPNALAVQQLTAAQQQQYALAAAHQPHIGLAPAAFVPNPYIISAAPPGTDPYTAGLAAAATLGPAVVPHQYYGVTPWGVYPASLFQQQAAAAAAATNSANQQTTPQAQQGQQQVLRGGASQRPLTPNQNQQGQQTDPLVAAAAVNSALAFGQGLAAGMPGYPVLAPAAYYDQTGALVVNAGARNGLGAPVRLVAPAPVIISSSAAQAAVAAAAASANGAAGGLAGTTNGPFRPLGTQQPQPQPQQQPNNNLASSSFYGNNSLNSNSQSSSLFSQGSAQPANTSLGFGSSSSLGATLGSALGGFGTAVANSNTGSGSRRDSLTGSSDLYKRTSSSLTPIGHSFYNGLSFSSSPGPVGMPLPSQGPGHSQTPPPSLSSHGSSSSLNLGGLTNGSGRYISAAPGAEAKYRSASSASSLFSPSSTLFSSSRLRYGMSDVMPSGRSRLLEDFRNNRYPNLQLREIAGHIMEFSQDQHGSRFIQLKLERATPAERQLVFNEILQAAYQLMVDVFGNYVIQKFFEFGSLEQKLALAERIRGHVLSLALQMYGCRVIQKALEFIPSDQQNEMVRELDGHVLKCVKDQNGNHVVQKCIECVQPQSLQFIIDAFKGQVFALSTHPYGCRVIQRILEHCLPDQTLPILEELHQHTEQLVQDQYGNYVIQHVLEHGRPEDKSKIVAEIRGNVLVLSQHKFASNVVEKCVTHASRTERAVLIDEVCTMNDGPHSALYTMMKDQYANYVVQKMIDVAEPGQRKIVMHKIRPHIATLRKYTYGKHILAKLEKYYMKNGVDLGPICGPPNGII
inactive: erlotinib 0.308 | [1] 0.035 | [2] 0.15 | [3] -0.034 | [5] 0.051 | [10] -0.045 | [11] -0.024 | IRAK-1-4 Inhibitor I 0.101 | [6] -0.038 | [7] -0.226 | pinometostat 0.073 | [13] 0.139

POGZ (UniProt Q7Z3K3)
active: [13] -0.826
inactive: erlotinib 0.006 | [1] 0.085 | [14] 0.044 | [2] 0.033 | [3] -0.172 | [9] 0.023 | [5] 0.082 | [10] 0.026 | [11] 0.115 | IRAK-1-4 Inhibitor I -0.133 | [6] -0.183 | ralimetinib 0.083 | [15] -0.035 | [7] 0.066 | [12] 0.038 | pinometostat -0.05

PLCXD1 (UniProt Q9NUJ7)
UniProt Q9NUJ7, sequence (Q9NUJ7 whole entry, looked up): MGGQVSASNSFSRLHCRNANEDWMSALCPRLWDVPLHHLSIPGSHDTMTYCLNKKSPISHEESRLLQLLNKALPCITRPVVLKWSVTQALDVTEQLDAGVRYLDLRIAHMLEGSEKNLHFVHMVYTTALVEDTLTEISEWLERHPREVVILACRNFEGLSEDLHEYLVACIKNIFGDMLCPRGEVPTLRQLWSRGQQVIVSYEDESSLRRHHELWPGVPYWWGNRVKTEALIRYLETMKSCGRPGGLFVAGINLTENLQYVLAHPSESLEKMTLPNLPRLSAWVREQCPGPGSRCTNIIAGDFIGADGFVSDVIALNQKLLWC
inactive: [4] 0.025 | [9] -0.012 | ibrutinib 0.021 | ralimetinib 0.113 | [12] 0.175

PIAS4 (UniProt Q8N2W9)
inactive: [14] 0.061 | [9] -0.214 | [10] 0.129 | [11] -0.045 | IRAK-1-4 Inhibitor I -0.111 | ralimetinib -0.005 | [12] 0.035 | pinometostat 0.037 | [13] -0.275
active: [15] -0.781

PTEN isoform 2 (UniProt P60484)
UniProt P60484, sequence (P60484 whole entry, looked up): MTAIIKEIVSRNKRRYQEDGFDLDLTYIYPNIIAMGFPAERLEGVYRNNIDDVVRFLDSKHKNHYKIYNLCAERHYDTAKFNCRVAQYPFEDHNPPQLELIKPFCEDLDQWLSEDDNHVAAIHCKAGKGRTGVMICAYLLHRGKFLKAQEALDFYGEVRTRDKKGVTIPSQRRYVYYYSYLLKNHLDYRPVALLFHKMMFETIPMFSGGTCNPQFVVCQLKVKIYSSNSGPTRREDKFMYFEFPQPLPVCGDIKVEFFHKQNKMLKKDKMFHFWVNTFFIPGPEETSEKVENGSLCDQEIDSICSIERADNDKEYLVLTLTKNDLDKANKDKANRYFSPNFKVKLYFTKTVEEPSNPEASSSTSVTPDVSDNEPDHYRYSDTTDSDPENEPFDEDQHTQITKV
active: [7] -0.629
inactive: erlotinib 0.264 | [2] 0.061 | [9] 0.178 | IRAK-1-4 Inhibitor I -0.227 | ralimetinib 0.062 | [12] 0.083 | pinometostat -0.006

PRKD2 (UniProt M0R346)
inactive: [14] -0.066 | [4] -0.032 | ibrutinib -0.096 | [15] -0.273

PHRF1 (UniProt Q9P1Y6)
active: [7] 0.718
inactive: erlotinib -0.161 | [2] 0.082 | [9] 0.073 | ralimetinib -0.144 | [12] 0.119

PUF60 isoform 2 (UniProt Q9UHX1)
inactive: [1] 0.242 | [3] -0.242 | [4] 0.086 | [9] 0.05 | [5] 0.046 | [10] -0.148 | [11] -0.148 | ibrutinib 0.035 | [6] -0.329 | ralimetinib 0.25 | [12] -0.203 | [13] -0.052

PMS2CL (UniProt Q68D20)
UniProt Q68D20, sequence (Q68D20 whole entry, looked up): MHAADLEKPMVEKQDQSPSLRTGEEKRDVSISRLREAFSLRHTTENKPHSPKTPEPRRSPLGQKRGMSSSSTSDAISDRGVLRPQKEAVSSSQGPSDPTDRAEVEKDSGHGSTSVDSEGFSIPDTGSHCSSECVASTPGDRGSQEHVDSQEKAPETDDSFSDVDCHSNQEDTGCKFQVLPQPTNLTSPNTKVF
inactive: [14] 0.094 | [9] -0.023 | ralimetinib -0.21 | [15] -0.042 | [12] -0.258 | [8] 0.231

PDE4DIP (UniProt E9PS60)
inactive: erlotinib 0.086 | [2] -0.175 | IRAK-1-4 Inhibitor I -0.183 | [7] 0.171 | pinometostat 0.178

PRKD3 (UniProt O94806)
UniProt O94806, sequence (O94806 whole entry, looked up): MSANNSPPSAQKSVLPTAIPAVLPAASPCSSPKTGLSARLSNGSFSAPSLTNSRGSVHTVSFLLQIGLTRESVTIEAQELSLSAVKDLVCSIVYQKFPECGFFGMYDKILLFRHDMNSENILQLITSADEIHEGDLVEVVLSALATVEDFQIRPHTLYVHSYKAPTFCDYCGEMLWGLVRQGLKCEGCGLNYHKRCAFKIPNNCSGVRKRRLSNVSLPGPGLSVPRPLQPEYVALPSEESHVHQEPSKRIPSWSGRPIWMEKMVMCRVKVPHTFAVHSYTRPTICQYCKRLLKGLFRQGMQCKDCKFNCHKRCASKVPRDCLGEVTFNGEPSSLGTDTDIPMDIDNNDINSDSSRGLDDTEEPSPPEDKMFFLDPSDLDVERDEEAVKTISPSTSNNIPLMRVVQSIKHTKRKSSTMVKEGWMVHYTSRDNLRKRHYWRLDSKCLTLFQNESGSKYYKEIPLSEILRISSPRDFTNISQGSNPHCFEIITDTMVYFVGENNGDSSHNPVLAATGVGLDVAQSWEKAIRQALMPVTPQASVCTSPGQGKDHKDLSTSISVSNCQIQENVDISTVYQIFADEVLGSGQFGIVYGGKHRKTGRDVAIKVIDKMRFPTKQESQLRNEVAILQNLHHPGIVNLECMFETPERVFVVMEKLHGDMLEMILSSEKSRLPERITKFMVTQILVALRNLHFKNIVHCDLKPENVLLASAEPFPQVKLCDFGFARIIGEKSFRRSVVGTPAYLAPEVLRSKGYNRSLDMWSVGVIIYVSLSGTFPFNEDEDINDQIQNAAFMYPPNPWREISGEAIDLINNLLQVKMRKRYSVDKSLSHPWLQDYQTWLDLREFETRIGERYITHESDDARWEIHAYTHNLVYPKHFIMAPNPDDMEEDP
active: [6] -2.06
inactive: erlotinib 0.051 | [1] 0.373 | [2] 0.013 | [3] -0.197 | [4] 0.034 | [9] 0.055 | [5] -0.507 | IRAK-1-4 Inhibitor I 0.189 | ibrutinib 0.059 | ralimetinib -0.089 | [7] -0.129 | [12] 0.06 | pinometostat 0.266

PSD3 (UniProt Q9NYI0)
inactive: [1] -0.022 | [3] 0.1 | [9] -0.001 | [5] 0.018 | IRAK-1-4 Inhibitor I 0.014 | [6] -0.024 | ralimetinib -0.026 | [12] -0.055 | pinometostat -0.037 | [8] -0.016

POLB (UniProt P06746)
inactive: erlotinib -0.236 | [14] -0.186 | [2] 0.094 | [9] 0 | [10] -0.118 | [11] 0.002 | ralimetinib 0.14 | [15] -0.222 | [7] 0.091 | [12] 0.143 | [8] -0.168 | [13] 0.175

PKM isoform 2 (UniProt P14618)
active: [15] -0.561
inactive: [1] -0.004 | [14] 0.075 | [3] -0.005 | [4] -0.18 | [9] -0.048 | [5] 0.04 | [10] -0.047 | [11] 0.003 | IRAK-1-4 Inhibitor I -0.018 | [6] 0 | ralimetinib 0.054 | [12] 0.023 | pinometostat 0.08 | [8] -0.068 | [13] 0.034

PHC3 isoform 7 (UniProt Q8NDX5)
inactive: erlotinib 0.08 | [14] 0.24 | [2] -0.002 | [4] 0.174 | IRAK-1-4 Inhibitor I -0.377 | ibrutinib -0.159 | [15] -0.25 | [7] -0.219 | pinometostat -0.11 | [8] 0.021

PSMA3 (UniProt H0YJ03)
inactive: [3] 0.095 | [9] -0.065 | [5] -0.006 | [10] -0.027 | [11] 0.2 | IRAK-1-4 Inhibitor I 0.023 | [6] 0.052 | ralimetinib 0.14 | [12] 0.067 | pinometostat 0.061 | [13] 0.046
active: [1] -0.698

PAN2 (UniProt Q504Q3)
UniProt Q504Q3, sequence (Q504Q3 whole entry, looked up): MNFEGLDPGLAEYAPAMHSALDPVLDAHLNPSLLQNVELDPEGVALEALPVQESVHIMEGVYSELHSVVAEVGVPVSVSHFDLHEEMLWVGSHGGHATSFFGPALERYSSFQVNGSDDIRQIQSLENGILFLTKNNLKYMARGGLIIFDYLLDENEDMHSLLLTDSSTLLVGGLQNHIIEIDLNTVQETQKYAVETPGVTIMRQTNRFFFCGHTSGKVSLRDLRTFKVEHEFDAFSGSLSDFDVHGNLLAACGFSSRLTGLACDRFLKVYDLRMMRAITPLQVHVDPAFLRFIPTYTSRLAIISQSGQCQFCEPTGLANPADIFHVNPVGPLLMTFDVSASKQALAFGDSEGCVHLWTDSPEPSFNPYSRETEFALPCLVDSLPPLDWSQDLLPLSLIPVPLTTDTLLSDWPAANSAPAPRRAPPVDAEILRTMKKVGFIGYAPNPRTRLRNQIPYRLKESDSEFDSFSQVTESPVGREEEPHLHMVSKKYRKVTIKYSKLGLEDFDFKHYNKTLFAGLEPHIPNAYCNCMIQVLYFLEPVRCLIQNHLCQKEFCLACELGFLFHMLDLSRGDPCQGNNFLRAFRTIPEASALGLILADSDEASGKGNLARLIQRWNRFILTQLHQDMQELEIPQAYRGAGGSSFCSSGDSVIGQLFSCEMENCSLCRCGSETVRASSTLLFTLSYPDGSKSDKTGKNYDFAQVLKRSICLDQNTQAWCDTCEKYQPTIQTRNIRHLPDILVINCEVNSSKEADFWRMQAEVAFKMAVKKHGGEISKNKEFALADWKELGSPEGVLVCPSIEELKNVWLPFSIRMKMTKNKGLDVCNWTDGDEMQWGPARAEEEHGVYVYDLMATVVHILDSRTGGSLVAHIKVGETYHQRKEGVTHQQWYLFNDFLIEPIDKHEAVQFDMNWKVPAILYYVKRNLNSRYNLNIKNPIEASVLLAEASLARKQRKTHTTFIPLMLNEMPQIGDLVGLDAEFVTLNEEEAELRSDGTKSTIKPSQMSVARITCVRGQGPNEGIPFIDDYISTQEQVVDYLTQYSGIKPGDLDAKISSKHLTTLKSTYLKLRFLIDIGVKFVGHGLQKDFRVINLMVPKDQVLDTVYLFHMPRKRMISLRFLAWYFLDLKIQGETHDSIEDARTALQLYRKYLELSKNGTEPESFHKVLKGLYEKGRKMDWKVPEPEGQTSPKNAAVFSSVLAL
inactive: [4] 0.044 | ibrutinib -0.134 | [8] 0.099

PSMC3 (UniProt E9PLG2)
inactive: [14] -0.437 | [4] 0.151 | [10] 0.27 | [11] -0.045 | IRAK-1-4 Inhibitor I -0.064 | ibrutinib -0.051 | [15] 0.167 | pinometostat -0.1 | [13] -0.155

PCID2 (UniProt Q5JVF3)
UniProt Q5JVF3, sequence (Q5JVF3 whole entry, looked up): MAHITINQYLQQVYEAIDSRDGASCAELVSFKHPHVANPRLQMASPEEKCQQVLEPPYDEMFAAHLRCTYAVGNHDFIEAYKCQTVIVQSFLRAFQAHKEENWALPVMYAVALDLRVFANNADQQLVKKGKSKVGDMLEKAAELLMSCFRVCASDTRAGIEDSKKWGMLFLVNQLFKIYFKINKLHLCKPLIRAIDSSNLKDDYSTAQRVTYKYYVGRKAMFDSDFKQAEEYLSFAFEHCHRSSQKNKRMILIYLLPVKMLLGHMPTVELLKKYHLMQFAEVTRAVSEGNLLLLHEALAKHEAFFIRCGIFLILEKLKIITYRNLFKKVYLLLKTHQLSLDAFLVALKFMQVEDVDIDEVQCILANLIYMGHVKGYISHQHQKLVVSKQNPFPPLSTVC
active: [7] -0.428
inactive: erlotinib 0.086 | [14] -0.088 | [2] -0.021 | [4] 0.028 | [9] -0.005 | [10] -0.086 | [11] -0.161 | IRAK-1-4 Inhibitor I -0.008 | ibrutinib -0.015 | ralimetinib 0.007 | [15] 0.063 | [12] -0.02 | pinometostat 0.037 | [8] 0.035 | [13] 0.06
